From PubChem BioAssay AID449739 (Vanderbilt High Throughput Screening Facility, 2010)
The campaign covered roughly 100,000 compounds. About 4,200 (4.2%) were called active. The entries come from a sample that favours actives as a whole. A number with no mark means an inactive call.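 The calls were made as follows: active = single-dose well whose peak fluorescence ratio is a statistical outlier from its plate by either plate-standardised score or position-corrected B-score; inactive = the rest.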

Biological target: Voltage-dependent T-type calcium channel subunit alpha-1H (Homo sapiens) (UniProt O95180)
Assay: Cav3.2 calcium influx blockers – cell-based, Fluo-4 calcium fluorescence, FDSS, MLSMR library, primary screen (AID 449739)
Details: Cav3.2-expressing cells, at 10 µM, stronger effect = lower value

Voltage-dependent T-type calcium channel subunit alpha-1H (Homo sapiens), sequence (O95180 whole entry, looked up): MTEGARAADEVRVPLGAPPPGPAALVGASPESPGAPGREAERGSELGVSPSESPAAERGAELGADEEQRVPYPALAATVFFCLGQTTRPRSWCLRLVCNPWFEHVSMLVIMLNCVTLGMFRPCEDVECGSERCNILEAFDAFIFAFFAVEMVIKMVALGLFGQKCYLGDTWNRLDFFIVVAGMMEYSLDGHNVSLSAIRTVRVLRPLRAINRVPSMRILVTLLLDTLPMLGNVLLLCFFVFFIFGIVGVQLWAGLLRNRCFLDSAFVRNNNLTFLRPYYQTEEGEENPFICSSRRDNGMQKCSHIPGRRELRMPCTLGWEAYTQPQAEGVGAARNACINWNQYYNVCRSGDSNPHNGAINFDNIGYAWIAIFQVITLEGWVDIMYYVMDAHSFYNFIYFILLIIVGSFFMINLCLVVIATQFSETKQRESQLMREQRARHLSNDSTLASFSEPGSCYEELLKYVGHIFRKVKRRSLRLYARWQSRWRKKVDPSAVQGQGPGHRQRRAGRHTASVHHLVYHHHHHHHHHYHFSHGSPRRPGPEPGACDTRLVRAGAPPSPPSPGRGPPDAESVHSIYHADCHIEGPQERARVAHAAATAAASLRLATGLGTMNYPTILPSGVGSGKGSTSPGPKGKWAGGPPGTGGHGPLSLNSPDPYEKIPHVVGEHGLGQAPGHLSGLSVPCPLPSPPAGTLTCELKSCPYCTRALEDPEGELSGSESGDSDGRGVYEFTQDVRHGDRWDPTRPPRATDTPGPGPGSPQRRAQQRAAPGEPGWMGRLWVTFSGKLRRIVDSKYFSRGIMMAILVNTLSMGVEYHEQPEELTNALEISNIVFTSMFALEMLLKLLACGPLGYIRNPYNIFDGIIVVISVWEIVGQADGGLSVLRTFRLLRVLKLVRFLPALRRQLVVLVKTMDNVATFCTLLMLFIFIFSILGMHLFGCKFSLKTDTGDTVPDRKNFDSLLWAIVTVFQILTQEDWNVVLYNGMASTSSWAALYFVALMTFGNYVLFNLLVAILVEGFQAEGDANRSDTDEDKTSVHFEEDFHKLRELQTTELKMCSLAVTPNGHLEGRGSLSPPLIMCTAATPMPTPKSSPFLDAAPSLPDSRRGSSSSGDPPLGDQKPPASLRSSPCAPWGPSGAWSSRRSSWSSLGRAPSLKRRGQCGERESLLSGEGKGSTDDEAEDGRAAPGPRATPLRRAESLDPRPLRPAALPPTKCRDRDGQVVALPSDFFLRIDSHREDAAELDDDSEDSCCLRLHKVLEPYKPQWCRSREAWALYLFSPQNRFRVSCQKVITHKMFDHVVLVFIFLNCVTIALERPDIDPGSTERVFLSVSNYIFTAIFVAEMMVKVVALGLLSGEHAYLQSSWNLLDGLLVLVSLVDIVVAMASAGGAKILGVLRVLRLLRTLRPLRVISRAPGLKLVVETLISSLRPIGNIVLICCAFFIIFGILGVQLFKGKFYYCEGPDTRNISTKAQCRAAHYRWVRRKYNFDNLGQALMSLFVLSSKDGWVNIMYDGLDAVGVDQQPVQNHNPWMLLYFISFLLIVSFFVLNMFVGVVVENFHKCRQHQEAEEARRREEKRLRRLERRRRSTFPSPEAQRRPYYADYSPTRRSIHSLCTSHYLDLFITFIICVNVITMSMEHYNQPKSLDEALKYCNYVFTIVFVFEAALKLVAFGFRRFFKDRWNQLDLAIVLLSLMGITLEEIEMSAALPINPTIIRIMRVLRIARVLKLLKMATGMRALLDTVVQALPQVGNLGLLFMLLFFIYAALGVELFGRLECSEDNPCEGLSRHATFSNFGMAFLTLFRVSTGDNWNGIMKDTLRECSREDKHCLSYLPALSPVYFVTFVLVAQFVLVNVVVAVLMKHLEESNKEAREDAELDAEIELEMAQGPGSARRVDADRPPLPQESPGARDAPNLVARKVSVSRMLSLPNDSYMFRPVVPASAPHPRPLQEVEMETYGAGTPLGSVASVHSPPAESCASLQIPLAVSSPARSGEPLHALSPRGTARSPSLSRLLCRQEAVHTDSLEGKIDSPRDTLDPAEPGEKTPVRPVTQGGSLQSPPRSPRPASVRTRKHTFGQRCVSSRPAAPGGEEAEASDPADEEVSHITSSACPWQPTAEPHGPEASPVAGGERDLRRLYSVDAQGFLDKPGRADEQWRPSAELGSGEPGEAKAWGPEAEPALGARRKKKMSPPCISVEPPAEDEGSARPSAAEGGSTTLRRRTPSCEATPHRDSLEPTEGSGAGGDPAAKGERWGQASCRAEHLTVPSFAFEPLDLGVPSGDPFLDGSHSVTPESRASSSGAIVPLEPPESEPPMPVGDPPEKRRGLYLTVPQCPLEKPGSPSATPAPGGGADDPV

| SMILES | B-score |
| --- | --- |
| CC(C)N(C(=O)COC(=O)c1ccccc1C(=O)N1CCN(c2ccc(F)cc2)CC1)C(C)C | 0.00273 |
| CCCCNC(=O)C(=O)c1ccccc1NC(C)=O | 0.725 |
| COCCN1C(=O)N[C@@H](CCc2ccccc2)[C@H](C(C)=O)[C@H]1C | 0.713 |
| CCOC(=O)c1c(NC(=O)C(C)Sc2c[nH]c3ccccc23)sc2c1CCC2 (stereo not drawn) | -0.96 |
| C[C@H](NC(=O)c1nc[nH]c1C(=O)N[C@@H](C)C(=O)OC(C)(C)C)C(=O)OC(C)(C)C | 0.275 |
| O=C(CN1CCN(C2CCCCC2)CC1)Nc1ccccc1N1CCCCC1 | -0.124 |
| FC(F)(F)c1nc2ccccc2nc1N/N=C/c1ccc(Cl)cc1 | -0.00807 |
| COc1ccc(CCNC(=O)c2ccco2)cc1 | 0.807 |
| C#CCCOC(=O)N1C2=NC(C(=O)OC)=C(C(=O)OC)[C@@H]3N(C)c4ccc(OC)cc4[C@]23C[C@H]1C(=O)OC | 0.061 |
| O=C(NCC1CCCO1)/C(=C\c1ccco1)NC(=O)c1ccccc1 (stereo not drawn) | 0.14 |
| N#Cc1ccc(-c2ccc(F)cc2)nc1Sc1ccccc1 | -0.0447 |
| Cc1ccc(-n2c(SCC(=O)Nc3ccc4c(c3)OCO4)nnc2-c2ccoc2C)cc1 | -0.45 |
| CN1CCN(c2nc3c(c(=O)[nH]c(=O)n3C)n2Cc2cccc3ccccc23)CC1 | 0.465 |
| O=C(NCc1ccco1)c1ccc(CS(=O)(=O)Cc2ccc(F)cc2)o1 | 1.27 |
| COc1ccc(CC(=O)Nc2sc(Cc3ccccc3)c(C)c2C(N)=O)cc1 | -0.493 |
| CCCCC1=CC2=CC(=O)C(C)(OC(=O)CC)C(=O)C2=CN1CCCOC(C)C (stereo not drawn) | 0.761 |
| O=C(CSCc1ccc(Cl)cc1)N1CCN(Cc2ccc3c(c2)OCO3)CC1 | -5.77 (active) |
| COC(=O)c1ccc(NC(=O)Nc2ccc(C)cc2)cc1 | 0.0358 |
| CCOC(=O)c1ccc(N2C(=O)CC(N3CC(C)OC(C)C3)C2=O)cc1 (stereo not drawn) | 0.246 |
| COc1ccc(C(=O)CN2C(=O)NC(C)(c3ccc(C)cc3)C2=O)cc1OC (stereo not drawn) | -0.586 |
| COc1ccc(C(=O)Nc2ccccc2C(=O)N/N=C/c2ccc(O)c(OC)c2)cc1 | 0.134 |
| O=C(NCCSCc1ccccc1)c1ccc(Cl)c(S(=O)(=O)N2CCOCC2)c1 | -3.48 |
| O=C(NCc1cc(C(F)(F)F)cc(C(F)(F)F)c1)C1CC(c2cccc(F)c2)=NO1 (stereo not drawn) | -0.916 |
| CCOC(=O)C(C)Sc1nc2ccccc2c(=O)n1CC1CCCCC1 (stereo not drawn) | -2.88 |

| SMILES | B-score |
| --- | --- |
| CCC1(CC)Cc2ccccc2-c2nc3ccccc3c(=O)n21 | -0.963 |
| CCCC(=O)Nc1cc(OCC)c(NC(=O)NC2CCCCC2)cc1OCC | 0.0578 |
| C1=C(CCNc2ncnc3c2cnn3-c2ccccc2)CCCC1 | -0.0964 |
| CCc1nnc(NC(=O)CSc2nnc(Cc3ccccc3)n2-c2ccc(OC)cc2)s1 | -1.29 |
| Cc1ccccc1NC(=O)CNc1ccccc1N1CCCCC1 | -8.5 (active) |
| Cc1nc(C(=O)Nc2ccc(Cl)cc2)sc1C1(C)CC(c2ccccc2)=NO1 (stereo not drawn) | 0.201 |
| Cc1ccc(C2(c3ccc(C)cc3)NC(=O)N(Cc3c(C)noc3C)C2=O)cc1 | -6.31 (active) |
| Cc1ccc(CNC(=O)c2ccc3c(c2)S(=O)(=O)c2ccccc2C3=O)cc1 | 0.00734 |
| COc1ccc(COCCN2CCN(S(=O)(=O)c3ccccc3)CCC2=O)cc1 | -0.361 |
| CCSc1nnc(-c2cc3c(s2)-c2ccccc2CC3)o1 | 0.187 |
| CCOC(=O)C1=C(CNC2CCCCC2)NC(=O)NC1c1cc(C)ccc1C (stereo not drawn) | -3.93 (active) |
| COC(=O)C(NC(=O)c1ccc(OC)cc1)(Nc1ncc(S(=O)(=O)c2ccc([N+](=O)[O-])cc2)s1)C(F)(F)F (stereo not drawn) | -8.97 (active) |
| C=CCn1c(SCC(=O)Nc2nc3ccccc3s2)nnc1-c1ccccc1O | -5.9 (active) |
| CCOC(=O)c1cc(NC(=O)c2ccc(Cl)cc2)c(=O)oc1-c1ccccc1 | -0.21 |
| CCCc1[nH]nc2c1C(c1ccc(Br)s1)C(C#N)=C(N)O2 (stereo not drawn) | 0.903 |
| O=C(Cn1cc(C(=O)c2cccs2)c2ccccc21)NCc1cccs1 | -4.4 (active) |
| C[C@@H](C(=O)N1CCNCC1)n1cc(CCC(=O)O)nn1 | 0.81 |
| O=c1c(-c2ccccc2)coc2cc(O)ccc12 | 1.09 |
| O=C(NNS(=O)(=O)c1ccc(Cl)cc1)C1CCN(Cc2ccccc2)CC1 | 0.455 |
| CC(C)(C)NCC(O)COc1cccc2[nH]c(=O)[nH]c12 (stereo not drawn) | 2.63 |
| Cc1ccc(N2C(=O)C(Cc3ccccc3)NC2=S)cc1 (stereo not drawn) | 0.262 |
| O=C(Cc1ncc(C(F)(F)F)cc1Cl)Nc1cccc(Br)c1 | -4.67 (active) |
| CC(C)(C)n1nc(Cc2cccc3ccccc23)c(C#N)c1N | -1.32 |
| CC1(OC(=O)C2CCCC2)C(=O)C=C2C=C(c3ccc(C#N)cc3)OC=C2C1=O (stereo not drawn) | -0.314 |

| SMILES | B-score |
| --- | --- |
| N=c1c2c(-c3ccccc3)c(-c3ccccc3)n(Cc3ccccc3)c2ncn1CCCO | -7.3 (active) |
| CN(c1ccc(C(=O)NCc2ccccn2)cc1)S(C)(=O)=O | 0.091 |
| COc1ccc2cc1Oc1ccc(cc1)C[C@H]1c3cc(c(OC)cc3CCN1C)Oc1c(O)c(OC)cc3c1[C@H](C2)N(C)CC3 | 1.81 |
| CCCc1nc2ccccc2c(=O)n1/N=C/c1ccc(O)c(O)c1 | 0.0906 |
| Cc1cc(C)cc(N(CC(=O)N2CC=C(c3ccccc3)CC2)S(=O)(=O)c2c(C)noc2C)c1 | -4.03 (active) |
| COP1(=O)C[C@@H](O)[C@@H](O)[C@@H](COCc2ccccc2)O1 (stereo partly drawn) | 0.634 |
| COc1ccc(C(=O)NC(=S)NNC(=O)CCc2ccccc2)cc1 | -4.4 (active) |
| O=C(Nc1ccn(Cc2ccc(F)cc2)n1)c1ccncc1 | 0.582 |
| CCOC(=O)c1ccc(N2C(=O)CC(N(C)Cc3ccccc3)C2=O)cc1 (stereo not drawn) | 0.0731 |
| COc1ccc(NC(=O)CCN2CCCC2)c(OC)c1 | 0.0598 |
| O=C(CN1CCN(c2ncc(C(F)(F)F)cc2Cl)CC1)Nc1ccc2c(c1)OCO2 | -1.4 |
| C#CCNC(=O)C1=C[C@@H](c2ccccc2)[C@H](CCCO)[C@@H](OCC)O1 | 1.09 |
| CCOC(=O)Cc1csc(NC(=O)C(C)(C)C)n1 | 0.211 |
| O=C(CCn1c(=O)[nH]c2ccccc2c1=O)NCCCN1CCN(c2cccc(Cl)c2)CC1 | -7.26 (active) |
| C[C@H]1CC[C@]2(O[C@@H](CCO)C[C@@H](O)[C@@H]2O)O1 | -0.0046 |
| CCCOc1ccc(N2C(=O)CC(N(CCc3ccc(S(N)(=O)=O)cc3)C(C)=O)C2=O)cc1 (stereo not drawn) | -0.148 |
| COC(C[C@@H]1O[C@@H]1C(=O)[C@H](C)OCc1ccccc1)OC | -0.00689 |
| CC(=O)Nc1cccc(/C(C)=N/NC(=O)c2ccccc2Cl)c1 | 0.407 |
| COc1ccc(C(C(=O)NCc2ccccc2)N(Cc2cccs2)C(=O)c2cnccn2)cc1 (stereo not drawn) | -0.0118 |
| O=C(c1ccccc1Oc1ccccc1)N1CCN(c2ccc(F)cc2)CC1 | -4.99 (active) |
| O=S(=O)(O)c1nc2ccccc2n1Cc1ccc(Cl)cc1 | -0.194 |
| O=C(CN1CCN(S(=O)(=O)/C=C/c2ccccc2)CC1)NC(=O)NCc1ccco1 | 0.253 |
| COC(=O)C1C(=O)NCC1c1ccc(OC)cc1 (stereo not drawn) | 0.134 |
| CCOc1ccc(C(=O)Nc2cc(OC)ccc2OC)cc1 | -0.483 |

| SMILES | B-score |
| --- | --- |
| CCCCN=C1N/C(=C\c2ccco2)C(=O)N1c1ccccc1 | 0.203 |
| O=C(Cc1ccc2c(c1)CCCC2)Nc1ccccc1Cl | -0.144 |
| N#Cc1nc(Cc2ccccc2)oc1NCCc1ccccc1 | -6.7 (active) |
| CC(C)C(=O)OCC(=O)Nc1ccc2c(c1)CCC2 | 0.246 |
| COc1cc2c(cc1O)[C@H](Cc1ccc(Oc3cc(C[C@@H]4NCCc5cc(OC)c(O)cc54)ccc3O)cc1)NCC2 | 0.142 |
| O=C(NCCCN1CCOCC1)c1cc2c(s1)CCC2 | 0.565 |
| COC(=O)COc1cccc2c(=O)n(CC(=O)NCCc3ccc(OC)c(OC)c3)ccc12 | 1.52 |
| CC(C)NC(=O)CSc1ccccc1C(=O)NCc1ccc2c(c1)OCO2 | 0.374 |
| N#Cc1nc(COc2ccc(-c3ccccc3)cc2)oc1NCc1cccnc1 | -1.76 |
| CC(=O)Nc1ccn(Cc2c(F)cccc2Cl)n1 | -0.881 |
| CCCCOC(=O)Cn1c(=N)n(CCN(CC)CC)c2ccccc21 | 0.824 |
| COc1cc(/C=N\NC(=O)CNC(=O)c2cccc([N+](=O)[O-])c2)ccc1O | 0.194 |
| CS(=O)(=O)N(CC(=O)Nc1ccc(Cl)c(Cl)c1)C1CCCCC1 | -4.14 (active) |
| CC1(C)S[C@@H]2[C@H](N=CN3CCCCCC3)C(=O)N2[C@H]1C(=O)O | 0.247 |
| CCOc1ccc(NC(=O)CN2CCN(CC(=O)Nc3ccc(OC)cc3)CC2)cc1 | 1.58 |
| CC(N=Cc1nc(-c2ccccc2)oc1O)c1ccccc1 (stereo not drawn) | -4.84 (active) |
| CSc1cc(C)n(-c2ccccc2C)c(=S)c1C(C)=O | 0.0764 |
| CCOC(=O)C1=C(CSc2nccn2C)NC(=O)NC1c1ccc(OC)cc1 (stereo not drawn) | 0.905 |
| COc1ccc(C(c2nnnn2C2CCCCC2)N2CCN(c3ccccc3F)CC2)cc1 (stereo not drawn) | -6.41 (active) |
| CC(=O)c1cnn(-c2cc(Oc3ccc(F)cc3)ncn2)c1C | -0.109 |
| C=CCn1c(SCC(=O)NCc2ccccc2)nnc1-c1cc(Br)ccc1O | -6.89 (active) |
